Experimental data from PubChem BioAssay (NCATS).
“And” between values parts separate entries of the source, which are not always exact repeats. Equal values may be shown once. Results filed as inconclusive are left out. The source made the active and inactive calls. Unless noted, calls follow the shape of the dose curve; as a rule, active = well fitted curve in the direction sought with a large enough effect; inconclusive = small, poorly fitted or top-dose-only effect, or another doubt; inactive = no such curve, though single readings can be large; an effect the other way counts as inactive or inconclusive.

Experiments:
[1] = target: Cytochrome P450 2C9 (Homo sapiens) (UniProt P11712); experiment: qHTS Assay for Inhibitors and Substrates of Cytochrome P450 2C9 (AID 883); also: potency is read from the fitted curve at half-maximal effect; nearly all actives have a fitted effect of over 60% in size
Sequence of Cytochrome P450 2C9 (Homo sapiens) (P11712 whole entry, looked up): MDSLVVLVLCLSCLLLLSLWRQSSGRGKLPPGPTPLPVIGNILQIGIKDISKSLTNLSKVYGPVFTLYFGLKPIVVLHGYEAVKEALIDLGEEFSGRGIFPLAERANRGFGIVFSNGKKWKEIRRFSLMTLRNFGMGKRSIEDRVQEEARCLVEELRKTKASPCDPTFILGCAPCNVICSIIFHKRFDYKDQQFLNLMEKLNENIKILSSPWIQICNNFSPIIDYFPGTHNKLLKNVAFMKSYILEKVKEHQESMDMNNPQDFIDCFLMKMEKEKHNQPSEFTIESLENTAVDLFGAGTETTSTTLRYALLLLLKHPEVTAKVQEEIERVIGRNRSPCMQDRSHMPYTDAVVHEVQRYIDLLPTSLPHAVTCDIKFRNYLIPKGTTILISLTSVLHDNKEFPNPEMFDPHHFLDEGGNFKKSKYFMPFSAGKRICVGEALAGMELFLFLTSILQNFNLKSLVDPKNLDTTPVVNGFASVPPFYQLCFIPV
How it was run: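 Luminescent read-out of deoxyluciferin hydroxylation, normalized to 57uM sulphaphenazole (AC100). Reaction: 10nM enzyme, 100uM Luciferin-H (equal to KM), 25mM KPO4, 10 min compound preincubation, then 60 min with NADPH regeneration, both at 37C.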

[2] = target: Cytochrome P450 3A4 (Homo sapiens) (UniProt P08684); experiment: qHTS Assay for Inhibitors and Substrates of Cytochrome P450 3A4 (AID 884); also: potency is read from the fitted curve at half-maximal effect; nearly all actives have a fitted effect of over 50% in size
Sequence of Cytochrome P450 3A4 (Homo sapiens) (P08684 whole entry, looked up): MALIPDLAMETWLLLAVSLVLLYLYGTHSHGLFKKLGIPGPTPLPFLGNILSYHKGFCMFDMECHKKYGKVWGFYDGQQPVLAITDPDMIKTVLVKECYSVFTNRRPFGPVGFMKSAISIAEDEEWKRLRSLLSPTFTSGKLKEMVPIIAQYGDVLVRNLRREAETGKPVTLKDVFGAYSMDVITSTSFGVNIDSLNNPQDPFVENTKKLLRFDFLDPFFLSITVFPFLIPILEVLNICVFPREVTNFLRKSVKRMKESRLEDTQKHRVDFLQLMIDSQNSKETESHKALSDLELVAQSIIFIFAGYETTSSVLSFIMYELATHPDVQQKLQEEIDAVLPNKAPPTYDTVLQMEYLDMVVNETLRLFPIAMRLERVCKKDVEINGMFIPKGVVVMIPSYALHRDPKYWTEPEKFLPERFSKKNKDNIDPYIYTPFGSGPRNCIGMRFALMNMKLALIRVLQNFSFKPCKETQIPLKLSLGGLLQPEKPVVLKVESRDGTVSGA
How it was run: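 20 nM human CYP3A4 with 25 uM Luciferin-PPXE (at KM) in 200 mM KPO4, preincubated 10 min with compound; NADPH regeneration started a 60 min RT reaction. Luciferin detected by luminescence, normalized to 57 uM ketoconazole as full inhibition.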

[3] = target: Cytochrome P450 3A4 (Homo sapiens) (UniProt P08684); experiment: qHTS Assay for Activators of Cytochrome P450 3A4 (AID 885); also: nearly all actives have a fitted effect of over 65% in size
How it was run: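 Human CYP3A4 (20 nM) with Luciferin-PPXE at 25 uM (its KM) in 200 mM KPO4; 10 min compound preincubation, then NADPH regeneration and 60 min reaction at RT. Luciferin read by luminescence; normalized to 57 uM ketoconazole full inhibition.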

[4] = target: Cytochrome P450 2D6 (Homo sapiens) (UniProt P10635); experiment: qHTS Assay for Inhibitors and Substrates of Cytochrome P450 2D6 (AID 891); also: potency is read from the fitted curve at half-maximal effect; nearly all actives have a fitted effect of over 60% in size
How it was run: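 Human CYP2D6 (5 nM) with 30 uM Luciferin-ME EGE (at Km) in 100 mM KPO4, compound preincubated 10 min, then NADPH regeneration system for 60 min at room temperature. Luciferin read by luminescence; normalized to 1.43 uM quinidine.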

[5] = target: Cytochrome P450 2C19 (Homo sapiens) (UniProt P33261); experiment: qHTS Assay for Inhibitors and Substrates of Cytochrome P450 2C19 (AID 899); also: potency is read from the fitted curve at half-maximal effect; nearly all actives have a fitted effect of over 60% in size
How it was run: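 Luminescence readout of luciferin formed from 10uM Luciferin-H EGE (KM level) by 5 nM CYP2C19 in 50mM KPO4. 60 min NADPH-driven reaction at 37C after 10 min compound preincubation; data scaled to 57uM ketoconazole inhibition.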

[6] = qHTS Assay for Identification of Small Molecule Antagonists for Thrombopoietin (TPO) Signaling Pathway (AID 918); details: TPO-dependent cell signaling reporter, antagonist mode; also: potency is read from the fitted curve at half-maximal effect; nearly all actives have a fitted effect of over 60% in size
How it was run: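 Ba/F3 (murine, hTPO-R, GPIIb-luc reporter); overnight IL-3 withdrawal; cpd + TPO 26 pM final (EC50); 24 h 37 C/5% CO2; Steadylite luminescence after 10 min RT.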

[7] = target: Alpha-galactosidase (Coffea arabica) (UniProt Q42656); experiment: Counterscreen for Glucocerebrosidase Inhibitors: qHTS Assay for Coffee Bean alpha-Galactosidase at pH 4.5 (AID 957)
Sequence of Alpha-galactosidase (Coffea arabica) (Q42656 whole entry, looked up): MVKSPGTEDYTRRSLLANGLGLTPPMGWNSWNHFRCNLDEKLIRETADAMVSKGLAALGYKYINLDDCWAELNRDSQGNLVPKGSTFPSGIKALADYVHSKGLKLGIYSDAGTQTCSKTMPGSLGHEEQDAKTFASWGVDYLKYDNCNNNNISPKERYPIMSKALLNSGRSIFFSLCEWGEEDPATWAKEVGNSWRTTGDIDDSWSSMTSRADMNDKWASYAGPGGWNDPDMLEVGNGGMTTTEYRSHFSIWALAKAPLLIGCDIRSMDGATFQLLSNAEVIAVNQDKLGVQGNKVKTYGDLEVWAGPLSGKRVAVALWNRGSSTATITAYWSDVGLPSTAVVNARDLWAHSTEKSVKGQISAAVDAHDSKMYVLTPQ
How it was run: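 Coffee bean alpha-galactosidase 2 nM, substrate 4-MU-alpha-Gal 80 uM, pH 4.5 citrate/Tween-20, 20 min RT. Cpd titration 0.7 nM–77 uM. Stop pH 10, fluorescence 365/440 nm; Hill-equation AC50.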

[8] = target: Alpha-galactosidase (Coffea arabica) (UniProt Q42656); experiment: Counterscreen for Glucocerebrosidase Inhibitors: qHTS Assay for Coffee Bean alpha-Galactosidase at pH 5.9 (AID 998)
How it was run: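 Compounds were titrated from 0.7 nM to 77 uM against green coffee bean alpha-galactosidase (2 nM) using 80 uM fluorogenic 4-methylumbelliferyl substrate. After 20 min at room temperature, reactions were stopped at pH 10 and read by fluorescence.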

[9] = target: DNA repair nuclease/redox regulator APEX1 (Homo sapiens) (UniProt P27695); experiment: qHTS Validation Assay for Inhibitors of the Human Apurinic/apyrimidinic Endonuclease 1 (APE1) (AID 1705; also: potency is read from the fitted curve at half-maximal effect)
Sequence of DNA repair nuclease/redox regulator APEX1 (Homo sapiens) (P27695 whole entry, looked up): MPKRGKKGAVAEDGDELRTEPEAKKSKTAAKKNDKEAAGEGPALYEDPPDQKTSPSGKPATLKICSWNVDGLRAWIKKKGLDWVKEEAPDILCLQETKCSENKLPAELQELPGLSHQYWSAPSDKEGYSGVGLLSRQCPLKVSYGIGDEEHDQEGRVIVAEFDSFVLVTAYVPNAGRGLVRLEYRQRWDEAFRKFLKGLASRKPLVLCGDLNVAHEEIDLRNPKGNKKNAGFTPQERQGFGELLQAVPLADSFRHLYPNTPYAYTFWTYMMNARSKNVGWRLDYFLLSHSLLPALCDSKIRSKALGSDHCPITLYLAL
How it was run: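 Substrate: 50 nM final fluorophore/quencher THF-abasic duplex. Enzyme preincubated with compounds 15 min, RT. Progress derived from fluorescence difference, third minus first kinetic read.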

[10] = Counterscreen for APE1 Inhibitors: Fluorescent Dye Displacement Validation Assay (AID 1707); also: potency is read from the fitted curve at half-maximal effect
How it was run: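 Thiazole Orange (250 nM) bound to 50 nM TAMRA-labelled dsDNA with tetrahydrofuran abasic site; displacement by DNA-binding compounds lowers fluorescence. Buffer 50 mM Tris-HCl pH 7.5, 50 mM NaCl, 2 mM MgCl2, 0.01% Tween-20; endpoint read at 480/540 nm.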

[11] = qHTS for differential inhibitors of proliferation of Plasmodium falciparum line 7G8 (AID 1815);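 also: potency is read from the fitted curve at half-maximal effect; parasite growth measured after three days of incubation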
[12] = qHTS for differential inhibitors of proliferation of Plasmodium falciparum line W2 (AID 1883); details: Potency: Plasmodium falciparum W2 proliferation inhibition;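 also: potency is read from the fitted curve at half-maximal effect; parasites grown with compound for 72 h before lysis and staining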
[13] = Validation screen for inhibitors of Lassa infection (AID 463096; calls by dose curve)
[14] = target: DNA polymerase III PolC-type (Bacillus subtilis (strain 168)) (UniProt P13267); experiment: qHTS Validation Assay for the Inhibitors of DNA Replication in Gram-Positive Bacteria (AID 485295); also: potency is read from the fitted curve at half-maximal effect
How it was run: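 Inhibition of DNA synthesis by the reconstituted PolC holoenzyme, monitored through PicoGreen staining of dsDNA formed from ssM13Gori, dNTPs and NTPs, with compound preincubation and room-temperature reaction.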

[15] = target: M-phase phosphoprotein 8 (Homo sapiens) (UniProt Q99549); experiment: qHTS Validation Assay for Inhibitors for MPP8 Chromodomain Interactions with Methylated Histone Tails (AID 488949); also: potency is read from the fitted curve at half-maximal effect; nearly all actives have a fitted effect of over 55% in size
How it was run: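 Chemiluminescent proximity assay: histidine-tag capture via nickel acceptor beads, biotin peptide via streptavidin donor beads. Protein and peptide each at 50 nM, pH 7.4, with 30 min incubations at room temperature for complex formation, compound exposure and bead binding.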

[16] = target: Chromobox protein homolog 1 (Homo sapiens) (UniProt P83916); experiment: qHTS Validation Assay for Inhibitors of HP1-beta Chromodomain Interactions with Methylated Histone Tails (AID 488953); also: potency is read from the fitted curve at half-maximal effect; nearly all actives have a fitted effect of over 50% in size
How it was run: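 50 nM HP1-beta + 50 nM biotin-H3(1-18)K9me3, PBS pH 7.4, 0.01% Tween-20, 30 min RT; compound added, 30 min RT; AlphaScreen beads 10 ug/mL final, 30 min dark; luminescence read.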

[17] = Inducers of the Endoplasmic Reticulum Stress Response (ERSR) in human glioma: Validation (AID 504836)
How it was run: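 ERSR induction read as luciferase luminescence (Bright-Glo, 10 min at room temperature) in stably transfected human U87-MG glioma cells exposed to compounds for 16 h, using GRP78 as sensor.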

[18] = qHTS assay for small molecule agonists of retinoid X receptor alpha signaling (AID 588544; calls by dose curve); details: HEK293T RXRa-UAS-bla, beta-lactamase reporter, 18 h; 530 nm emission
[19] = target: Retinoic acid receptor RXR-alpha (Homo sapiens) (UniProt P19793); experiment: as above
Sequence of Retinoic acid receptor RXR-alpha (Homo sapiens) (P19793 whole entry, looked up): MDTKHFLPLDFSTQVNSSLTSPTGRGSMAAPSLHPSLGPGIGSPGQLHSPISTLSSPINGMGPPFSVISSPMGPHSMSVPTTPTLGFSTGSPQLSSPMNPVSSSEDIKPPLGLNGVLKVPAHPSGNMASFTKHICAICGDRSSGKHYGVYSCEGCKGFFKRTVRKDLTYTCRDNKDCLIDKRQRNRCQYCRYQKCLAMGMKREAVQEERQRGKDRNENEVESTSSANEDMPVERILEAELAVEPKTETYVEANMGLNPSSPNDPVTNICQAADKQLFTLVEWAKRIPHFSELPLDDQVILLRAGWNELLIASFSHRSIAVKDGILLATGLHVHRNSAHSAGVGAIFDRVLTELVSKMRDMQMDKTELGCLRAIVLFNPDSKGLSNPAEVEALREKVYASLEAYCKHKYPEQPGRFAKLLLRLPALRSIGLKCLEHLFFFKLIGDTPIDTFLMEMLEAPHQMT

[20] = target: Voltage-gated inwardly rectifying potassium channel KCNH2 (Homo sapiens) (UniProt Q12809); experiment: qHTS Assay for Small Molecule Inhibitors of the Human hERG Channel Activity (AID 588834);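 also: top concentration of the series differs between compounds; lower thallium flux fluorescence means stronger hERG block; nearly all actives have a fitted effect of over 50% in size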
Sequence of Voltage-gated inwardly rectifying potassium channel KCNH2 (Homo sapiens) (Q12809 whole entry, looked up): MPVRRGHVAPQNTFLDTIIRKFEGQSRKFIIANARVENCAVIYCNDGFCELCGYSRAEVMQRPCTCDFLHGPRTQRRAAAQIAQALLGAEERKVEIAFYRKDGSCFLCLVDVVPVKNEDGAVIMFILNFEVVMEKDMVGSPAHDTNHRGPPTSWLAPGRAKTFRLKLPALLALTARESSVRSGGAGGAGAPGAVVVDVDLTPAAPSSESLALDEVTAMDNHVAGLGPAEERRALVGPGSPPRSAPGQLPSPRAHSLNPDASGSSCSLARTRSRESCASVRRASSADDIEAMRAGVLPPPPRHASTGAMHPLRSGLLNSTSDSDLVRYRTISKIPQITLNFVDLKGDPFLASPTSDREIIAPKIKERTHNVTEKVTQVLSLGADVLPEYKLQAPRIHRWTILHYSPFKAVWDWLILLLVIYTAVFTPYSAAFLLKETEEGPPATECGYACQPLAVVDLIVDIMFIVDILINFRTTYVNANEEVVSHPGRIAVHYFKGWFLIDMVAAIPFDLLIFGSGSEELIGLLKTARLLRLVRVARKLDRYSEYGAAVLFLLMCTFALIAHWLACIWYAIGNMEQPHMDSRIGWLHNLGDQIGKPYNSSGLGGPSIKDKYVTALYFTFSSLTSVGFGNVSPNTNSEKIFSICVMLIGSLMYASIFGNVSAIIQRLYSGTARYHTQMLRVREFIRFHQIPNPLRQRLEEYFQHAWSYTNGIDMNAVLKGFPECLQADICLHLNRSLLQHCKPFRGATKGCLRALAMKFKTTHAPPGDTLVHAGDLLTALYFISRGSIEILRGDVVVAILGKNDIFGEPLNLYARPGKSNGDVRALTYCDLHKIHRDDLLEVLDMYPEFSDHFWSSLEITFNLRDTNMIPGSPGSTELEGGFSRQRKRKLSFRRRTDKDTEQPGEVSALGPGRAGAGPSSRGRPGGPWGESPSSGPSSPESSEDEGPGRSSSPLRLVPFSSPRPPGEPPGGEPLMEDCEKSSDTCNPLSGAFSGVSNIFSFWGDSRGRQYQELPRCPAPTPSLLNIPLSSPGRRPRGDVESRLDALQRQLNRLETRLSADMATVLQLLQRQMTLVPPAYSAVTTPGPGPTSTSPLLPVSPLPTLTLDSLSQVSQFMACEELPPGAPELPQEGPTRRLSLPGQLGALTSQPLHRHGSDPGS
How it was run: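 Blockade is seen as reduced FluxOR thallium-flux fluorescence in U2OS cells expressing hERG from a BacMam construct, in Opti-MEM with 2% FCS. Concentration-response data fitted to the Hill equation for AC50.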

[21] = qHTS assay for small molecule agonists of the antioxidant response element (ARE) signaling pathway (AID 651741; active = well fitted activation curve with a large enough effect in the signal ratio; the % refers to the signal ratio; also: potency is read from the fitted curve at half-maximal effect)
How it was run: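 Quantitative HTS in HepG2 cells stably expressing an ARE-beta-lactamase reporter; 16 h compound exposure at 37 C, followed by 2 h room-temperature incubation with LiveBLAzer B/G FRET substrate and fluorescence measurement.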

[22] = qHTS assay for small molecule activators of the p53 signaling pathway (AID 651743; active = well fitted activation curve with a large enough effect in the signal ratio, not every such curve was filed as active; the % refers to the signal ratio; also: potency is read from the fitted curve at half-maximal effect); details: HCT-116 p53RE-bla, beta-lactamase FRET ratio, 16 h; activation: stronger effect = higher value
How it was run: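 Read-out is fluorescence intensity from the LiveBLAzer B/G FRET substrate, added for 2 hours at room temperature after HCT-116 p53RE-bla cells had been incubated with compounds for 16 hours at 37 C.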

[23] = qHTS assay for small molecule disruptors of the mitochondrial membrane potential - 1 hr assay (AID 651754; calls by dose curve; also: potency is read from the fitted curve at half-maximal effect; nearly all actives have a fitted effect of over 35% in size)
How it was run: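 HepG2, 2,000 cells/well, overnight attachment; cpd or DMSO 1 hr, 37C/5% CO2; Mito-MPS dye 30 min, 37C; fluorescence monomer (490/535) and aggregate (540/590).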

[24] = qHTS assay for small molecule disruptors of the mitochondrial membrane potential - 5 hr assay (AID 651755; calls by dose curve; also: potency is read from the fitted curve at half-maximal effect; nearly all actives have a fitted effect of over 40% in size)
How it was run: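 HepG2, 2,000 cells/well, overnight attach; cpd or DMSO 5 hr, 37C/5% CO2; Mito-MPS 30 min 37C; fluor 490/535 + 540/590 nm.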

[25] = qHTS assay to identify small molecules that stimulate interleukin-8 (IL-8) secretion (AID 651758; active = well fitted activation curve with a large enough effect in the signal ratio; the % refers to the signal ratio; also: potency is read from the fitted curve at half-maximal effect)
How it was run: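 Secreted IL-8 measured by TR-FRET sandwich (cryptate and XL665 antibodies) from THP-1 cells exposed to compound overnight (16 hrs, 37 C).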

[26] = qHTS assay for environmental chemicals that activate the Aryl hydrocarbon Receptor (AhR) signaling pathway (AID 651777); details: 1A2-DRE human hepatoma cells, luciferase, 24 h; activation: stronger effect = higher value; also: potency is read from the fitted curve at half-maximal effect; nearly all actives have a fitted effect of over 15% in size
How it was run: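 Reporter gene assay: hepatoma cells with DRE/CYP1A2-luciferase, 24 hr compound incubation at 37 C, 5% CO2, luminescence after One-Glo (30 min, RT).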

[27] = target: Nuclear receptor ROR-gamma (Homo sapiens) (UniProt P51449); experiment: qHTS assay for small molecule antagonists of the retinoid-related orphan receptor gamma (ROR-gamma) signaling pathway (AID 651802)
Sequence of Nuclear receptor ROR-gamma (Homo sapiens) (P51449 whole entry, looked up): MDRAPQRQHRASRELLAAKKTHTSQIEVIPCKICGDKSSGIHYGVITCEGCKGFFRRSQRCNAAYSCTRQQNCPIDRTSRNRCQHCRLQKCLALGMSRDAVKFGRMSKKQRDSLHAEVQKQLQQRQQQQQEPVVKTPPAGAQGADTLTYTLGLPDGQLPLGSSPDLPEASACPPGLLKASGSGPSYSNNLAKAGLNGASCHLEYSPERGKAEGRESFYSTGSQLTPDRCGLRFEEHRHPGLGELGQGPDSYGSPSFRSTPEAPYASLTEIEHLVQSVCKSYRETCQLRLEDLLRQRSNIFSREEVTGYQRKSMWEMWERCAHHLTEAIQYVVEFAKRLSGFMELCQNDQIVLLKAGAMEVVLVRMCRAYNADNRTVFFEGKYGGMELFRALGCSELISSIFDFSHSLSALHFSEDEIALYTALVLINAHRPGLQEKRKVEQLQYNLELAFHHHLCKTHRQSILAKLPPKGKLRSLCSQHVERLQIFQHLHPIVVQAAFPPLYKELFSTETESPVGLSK
How it was run: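 CHO, TET-inducible ROR + RORE-LUC reporter, 1536-well qHTS. Compound pinned, doxycycline added, 16hr 37C/5% CO2. ONE-Glo, 30 min RT, luminescence; signal drop scored as antagonism.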

[28] = target: Arylsulfatase A (Homo sapiens) (UniProt P15289); experiment: qHTS screen for enhancers of Arylsulfatase A (ASA1): LOPAC Validation Assay (AID 720538)
Sequence of Arylsulfatase A (Homo sapiens) (P15289 whole entry, looked up): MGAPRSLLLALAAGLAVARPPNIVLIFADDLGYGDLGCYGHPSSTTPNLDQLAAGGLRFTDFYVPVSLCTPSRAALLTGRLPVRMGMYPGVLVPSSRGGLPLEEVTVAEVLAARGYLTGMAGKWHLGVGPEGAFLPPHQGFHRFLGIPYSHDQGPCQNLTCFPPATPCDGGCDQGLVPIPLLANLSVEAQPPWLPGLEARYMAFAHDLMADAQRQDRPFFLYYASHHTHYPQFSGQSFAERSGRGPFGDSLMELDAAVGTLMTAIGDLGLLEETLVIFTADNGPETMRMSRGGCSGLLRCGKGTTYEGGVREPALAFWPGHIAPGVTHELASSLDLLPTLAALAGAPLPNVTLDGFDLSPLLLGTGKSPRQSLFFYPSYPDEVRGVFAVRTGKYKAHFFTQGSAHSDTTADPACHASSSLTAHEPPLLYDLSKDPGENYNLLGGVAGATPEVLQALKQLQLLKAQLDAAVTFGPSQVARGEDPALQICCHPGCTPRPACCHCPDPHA
How it was run: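 Cell-based enhancement test: residual ASA activity in SV40-transformed I179S patient fibroblasts is measured by pNCS turnover (0.5mM final, 14h, room temperature) following 48h compound incubation; higher fluorescence indicates activation.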

[29] = qHTS profiling of the MIPE4 collection as inhibitors of Plasmodium falciparum (3D7) proliferation (AID 743344; call rule not given here); details: P. falciparum 3D7 in erythrocytes, SYBR Green DNA fluorescence, 72 h; at 28.5 µM (top of the series) unless noted
How it was run: (§1)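 Erythrocytes infected with P. falciparum (0.3% parasitemia, 2.5% hematocrit) incubated with compounds 72 h at 37 C, 5% CO2. Lysis with saponin/Triton buffer containing SYBR Green I, overnight at room temperature in the dark; DNA fluorescence (485/535 nm) normalised to 0.29 uM artemisinin and DMSO.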

[30] = qHTS profiling of the MIPE4 collection as inhibitors of Plasmodium falciparum (DD2) proliferation (AID 743345; call rule not given here); details: P. falciparum Dd2 in erythrocytes, SYBR Green DNA, 72 h; at 28.5 µM (top of the series) unless noted
How it was run: as §1

[31] = qHTS profiling of the MIPE4 collection as inhibitors of Plasmodium falciparum (DD2) proliferation (Rep 2) (AID 743346; call rule not given here); details: P. falciparum Dd2 in erythrocytes, SYBR Green DNA, 72 h; at 28.5 µM (top of the series) unless noted
How it was run: as §1

[32] = qHTS for Inhibitors of the Functional Ribonucleoprotein Complex (vRNP) of Lassa (LASV) Arenavirus: LASV Primary Screen - GLuc reporter signal (AID 1347082; calls by dose curve; tested in HEK293 reporter line; also: nearly all actives have a fitted effect of over 60% in size)
[33] = qHTS for Inhibitors of the Functional Ribonucleoprotein Complex (vRNP) of Lassa (LASV) Arenavirus: Viability assay - alamar blue signal for LASV Primary Screen (AID 1347083; calls by dose curve; tested in HEK293 reporter line; also: nearly all actives have a fitted effect of over 80% in size)
[34] = qHTS for Inhibitors of the Functional Ribonucleoprotein Complex (vRNP) of Lymphocytic Choriomeningitis Arenaviruses (LCMV): Viability assay - alamar blue signal for LCMV Primary Screen (AID 1347085; calls by dose curve; tested in HEK293 reporter line; also: nearly all actives have a fitted effect of over 80% in size)
[35] = target: Nucleoprotein (Lymphocytic choriomeningitis virus (strain Armstrong)) (UniProt P09992); experiment: qHTS for Inhibitors of the Functional Ribonucleoprotein Complex (vRNP) of Lymphocytic Choriomeningitis Arenaviruses (LCMV): LCMV Primary Screen - GLuc reporter signal (AID 1347086; calls by dose curve; also: nearly all actives have a fitted effect of over 70% in size)
Sequence of Nucleoprotein (Lymphocytic choriomeningitis virus (strain Armstrong)) (P09992 whole entry, looked up): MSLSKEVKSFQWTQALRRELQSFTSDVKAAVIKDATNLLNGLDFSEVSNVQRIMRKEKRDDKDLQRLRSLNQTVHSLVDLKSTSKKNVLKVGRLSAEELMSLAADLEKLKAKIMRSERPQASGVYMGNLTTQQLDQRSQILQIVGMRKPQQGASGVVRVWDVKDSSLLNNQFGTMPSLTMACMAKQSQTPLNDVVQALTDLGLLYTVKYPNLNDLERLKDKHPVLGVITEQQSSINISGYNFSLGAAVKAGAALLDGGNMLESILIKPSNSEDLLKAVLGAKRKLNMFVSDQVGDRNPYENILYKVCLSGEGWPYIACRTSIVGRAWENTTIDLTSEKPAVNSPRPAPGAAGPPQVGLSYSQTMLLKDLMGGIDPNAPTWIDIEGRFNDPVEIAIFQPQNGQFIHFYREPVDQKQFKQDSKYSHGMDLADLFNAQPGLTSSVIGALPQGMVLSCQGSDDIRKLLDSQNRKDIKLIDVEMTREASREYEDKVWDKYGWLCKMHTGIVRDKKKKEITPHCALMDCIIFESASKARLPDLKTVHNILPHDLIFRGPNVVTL

[36] = Cytotoxicity counterscreen for inhibitors of SARS-CoV-2 cell entry (AID 1645845; calls by dose curve; also: nearly all actives have a fitted effect of over 50% in size)
How it was run: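 48 h compound treatment (after 1 h preincubation), HEK293-ACE2 cells, 37 C/5% CO2; ATP luminescence endpoint; normalized to cell wells and media blanks.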

[37] = Primary qHTS to identify inhibitors of SARS-CoV-2 cell entry (AID 1645846; calls by dose curve; also: nearly all actives have a fitted effect of over 45% in size); details: activity change, negative = inhibition: at 57.1 µM (top of the series) unless noted
How it was run: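 Using luciferase-reporting pseudoviruses carrying Wuhan-Hu-1 spike, the screen tracks entry into stably ACE2-expressing cells over 48 hr. Activity is expressed relative to spike particles versus particles lacking any fusion protein.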

CRL-7250 = normal cell line; experiment: qHTS assay to identify novel small-molecules to repurpose for Merkel cell carcinoma treatment (AID 1296009); details: MCC and control cell lines, CellTiter-Glo viability, 72 h; series mostly up to 92 µM; also: nearly all actives have a fitted effect of over 60% in size
How it was run: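 72 hr, 37 degree celsius; NPC 8-pt / MIPE 11-pt dose response; compound pinned in DMSO; CellTiter-Glo, 10 min RT, luminescence; normalized to no-cell and DMSO controls.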

Cc1cc(O)c2c(c1)C(=O)c1cc(O)cc(O)c1C2=O
active: Potency [1] 7.94 µM | Potency [2] 10 µM | Potency [4] 12.6 µM | Potency [5] 7.94 µM | Potency [6] 12.6 µM | Potency [9] 35.5 µM | Potency [10] 28.2 µM | Potency [11] 11.2 µM | Potency [12] 14.1 µM | Potency [14] 23.8 µM | Potency [15] 10.6 µM | Potency [16] 22.4 µM | Potency [21] 9.69 µM and 18.8 µM | Potency [22] 15.8 µM and 22.4 µM | Potency [23] 2.98 µM | Potency [24] 3.76 µM | Potency [25] 66.8 µM | Potency [26] 44.7 µM | Potency [27] 42.2 µM
76.8%: parasite growth, % of DMSO control [29]
66.9%: parasite growth, % of control (lower = inhibition) [31]
21.4%: max response [18]
90.9%: parasite growth remaining, % of DMSO control (lower = more inhibition) [30]
3.76%: activity change, negative = inhibition [37]
inactive: Potency [3] | outcome [7] | outcome [8] | Potency [13] | outcome [17] | outcome [19] | Potency [20] | Potency [28] | Potency [32] | Potency [33] | Potency [34] | Potency [35] | Potency [36] | Potency (CRL-7250)
